Data reported in PubChem BioAssay.
The source made the active and inactive calls. Unless noted, how the calls were made is not given here.

Columns and labels:
[1] = compounds binding Alexa647 anti-His antibody – biochemical, small-molecule microarray, 635 nm fluorescence, artefact control for SMM control protein annotation, primary screen (AID 1128); conditions: higher = more signal;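 further: score merges feature fluorescence with signal-to-noise for each printed compound spot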
[2] = system: Human papillomavirus type 1a E7 protein (residues 1-88); assay: HPV1a E7 small-molecule binders, primary screen, biochemical, small-molecule microarray, residues 1-88, 635 nm (AID 1129); conditions: small-molecule microarray binding, fluorescence 635 nm; higher = more signal
[3] = target: Focal adhesion kinase 1 (Homo sapiens) (UniProt Q05397); assay: PTK2 protein binding on printed compound slides – biochemical, small-molecule microarray, 635/667 nm fluorescence, BSA, DTT, primary screen (AID 1130); conditions: 635 nm fluorescence, higher = more signal;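 further: composite of spot emission at 667 nm and signal to noise over triplicate slides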
Sequence of Focal adhesion kinase 1 (Homo sapiens) (Q05397 whole entry, looked up): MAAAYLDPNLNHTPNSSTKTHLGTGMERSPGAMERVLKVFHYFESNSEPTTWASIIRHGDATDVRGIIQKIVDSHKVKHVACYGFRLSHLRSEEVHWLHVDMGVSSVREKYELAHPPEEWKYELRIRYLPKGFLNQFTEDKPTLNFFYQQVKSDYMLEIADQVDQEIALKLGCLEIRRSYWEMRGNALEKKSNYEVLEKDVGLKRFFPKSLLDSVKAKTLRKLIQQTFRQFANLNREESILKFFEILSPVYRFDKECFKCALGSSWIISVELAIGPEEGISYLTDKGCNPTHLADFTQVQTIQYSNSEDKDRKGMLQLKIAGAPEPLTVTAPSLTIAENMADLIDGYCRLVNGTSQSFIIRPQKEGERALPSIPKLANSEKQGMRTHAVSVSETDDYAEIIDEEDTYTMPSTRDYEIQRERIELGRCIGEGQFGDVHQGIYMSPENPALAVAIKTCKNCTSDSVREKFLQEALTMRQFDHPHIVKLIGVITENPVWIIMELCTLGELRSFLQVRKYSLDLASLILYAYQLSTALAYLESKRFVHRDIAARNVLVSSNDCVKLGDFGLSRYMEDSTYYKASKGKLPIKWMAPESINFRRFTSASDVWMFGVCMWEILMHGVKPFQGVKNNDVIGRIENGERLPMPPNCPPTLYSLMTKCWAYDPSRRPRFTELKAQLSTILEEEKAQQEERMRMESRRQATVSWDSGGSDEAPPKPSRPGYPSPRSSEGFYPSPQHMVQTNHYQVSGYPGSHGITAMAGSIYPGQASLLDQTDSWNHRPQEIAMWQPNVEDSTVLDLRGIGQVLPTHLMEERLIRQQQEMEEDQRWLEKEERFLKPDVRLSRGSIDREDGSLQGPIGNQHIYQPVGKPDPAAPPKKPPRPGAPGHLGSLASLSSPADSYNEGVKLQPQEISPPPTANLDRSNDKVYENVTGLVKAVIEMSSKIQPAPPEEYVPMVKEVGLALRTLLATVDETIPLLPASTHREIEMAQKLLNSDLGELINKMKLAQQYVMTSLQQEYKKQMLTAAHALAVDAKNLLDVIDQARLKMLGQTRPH

[4] = system: Fibrinogen (Alexa647-labelled); assay: Alexa647-fibrinogen binding to printed small molecules – biochemical, small-molecule microarray, 635/667 nm fluorescence, artefact control for SMM control-protein annotation, profiling panel (AID 1131); conditions: fibrinogen-A647 binding fluorescence, higher = more signal;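 further: z-score merges 667 nm fluorescence with per-spot signal-to-noise over triplicate slides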
[5] = target: Follistatin (Homo sapiens) (UniProt P19883); assay: FST protein binding to printed compounds – biochemical, small-molecule microarray, 635/667 nm fluorescence, primary screen (AID 1132); conditions: 635 nm fluorescence, higher = more signal
Sequence of Follistatin (Homo sapiens) (P19883 whole entry, looked up): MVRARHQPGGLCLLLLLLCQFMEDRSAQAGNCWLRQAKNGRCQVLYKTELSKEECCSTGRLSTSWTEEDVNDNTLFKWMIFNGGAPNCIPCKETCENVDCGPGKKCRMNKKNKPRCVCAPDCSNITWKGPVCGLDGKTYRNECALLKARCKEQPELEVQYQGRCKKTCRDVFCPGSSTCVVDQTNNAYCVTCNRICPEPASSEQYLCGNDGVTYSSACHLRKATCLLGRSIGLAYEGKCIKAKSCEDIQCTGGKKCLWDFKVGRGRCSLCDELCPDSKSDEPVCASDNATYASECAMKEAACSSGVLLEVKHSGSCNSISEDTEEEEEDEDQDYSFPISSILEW

[6] = target: Fibroblast growth factor 2 (Homo sapiens) (UniProt P09038); assay: basic fibroblast growth factor binding to printed compounds – biochemical, small-molecule microarray, 635/667 nm fluorescence, primary screen (AID 1133); conditions: FGF2, fluorescence 635/667, higher = more signal
Sequence of Fibroblast growth factor 2 (Homo sapiens) (P09038 whole entry, looked up): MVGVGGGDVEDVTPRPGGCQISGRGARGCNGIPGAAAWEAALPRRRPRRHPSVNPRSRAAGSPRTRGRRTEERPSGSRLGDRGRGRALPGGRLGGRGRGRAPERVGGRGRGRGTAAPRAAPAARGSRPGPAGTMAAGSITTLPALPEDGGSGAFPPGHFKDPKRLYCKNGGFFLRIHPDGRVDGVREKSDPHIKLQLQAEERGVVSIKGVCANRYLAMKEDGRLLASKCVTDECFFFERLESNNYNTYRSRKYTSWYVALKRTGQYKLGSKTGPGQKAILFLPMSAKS

[7] = JC-1 mitochondrial potential readout, lung cancer cells – cell-based, A549, JC-1 fluorescence, basal, 24 h, 100 nL, profiling panel (AID 1138); conditions: higher = more signal;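 further: A549 lung adenocarcinoma cells under basal conditions with no added stimulus; test concentration not given here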
Lefty1 = Lefty1 protein binding to printed compounds – biochemical, small-molecule microarray, 635/667 nm fluorescence, primary screen (AID 1139); conditions: fluorescence 635/667, higher = more signal
[8] = system: wheat germ agglutinin (Triticum aestivum), Alexa647-labelled; assay: Alexa647-WGA lectin binding to printed small molecules – biochemical, small-molecule microarray, 635/667 nm fluorescence, artefact control for SMM control-protein annotation, profiling panel (AID 1140); conditions: WGA-A647 binding, 635 nm fluorescence, higher = more signal;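 further: score merges 667 nm feature emission with signal to noise over triplicate slides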
[9] = target: Luciferin 4-monooxygenase (Photinus pyralis) (UniProt P08659); assay: inhibition of purified Photinus pyralis luciferase – biochemical, luminescence, purified enzyme, 2006 set, primary screen (AID 1141); conditions: purified firefly luciferase, SteadyGlo luminescence, 30 min; higher = more signal, called active from +8 up or from −8 down;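 further: cell-free assay with purified firefly luciferase at 100 ng per well in PBS; test concentration not given here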
Sequence of Luciferin 4-monooxygenase (Photinus pyralis) (P08659 whole entry, looked up): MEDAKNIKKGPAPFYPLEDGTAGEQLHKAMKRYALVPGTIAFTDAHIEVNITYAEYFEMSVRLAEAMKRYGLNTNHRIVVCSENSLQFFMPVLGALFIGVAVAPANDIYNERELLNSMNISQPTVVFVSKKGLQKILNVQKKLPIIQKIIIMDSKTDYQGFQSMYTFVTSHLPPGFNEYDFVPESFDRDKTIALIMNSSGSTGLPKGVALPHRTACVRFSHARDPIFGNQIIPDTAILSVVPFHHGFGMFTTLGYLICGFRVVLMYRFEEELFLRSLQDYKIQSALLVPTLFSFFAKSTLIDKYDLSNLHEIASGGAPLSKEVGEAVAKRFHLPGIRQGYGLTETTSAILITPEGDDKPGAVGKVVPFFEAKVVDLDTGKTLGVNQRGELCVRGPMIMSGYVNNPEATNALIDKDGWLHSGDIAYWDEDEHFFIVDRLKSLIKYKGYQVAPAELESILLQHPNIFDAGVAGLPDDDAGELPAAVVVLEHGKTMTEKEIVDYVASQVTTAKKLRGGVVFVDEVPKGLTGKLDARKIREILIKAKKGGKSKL

[10] = system: Wnt5a (protein binding on small-molecule microarray); assay: small molecules binding Wnt5a protein – biophysical, small-molecule microarray, 635/667 nm fluorescence, primary screen (AID 1142); conditions: 635 nm fluorescence, higher = more signal;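 further: fluorescence read at 667 nm with signal to noise per printed feature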
[11] = ATP-based viability of Huh7 replicon cells – cell-based, CellTiter-Glo luminescence, basal, 48 h, cytotoxicity control for HCV replication inhibitor project, primary screen (AID 1143); conditions: higher = more signal, called active from +8 up or from −8 down;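 further: Huh7 hepatoma cells carrying a hepatitis C replication reporter with no stimulus; test concentration not given here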
[12] = Pseudomonas biofilm growth suppression – PAO1 strain, BacTiter-Glo luminescence, LB-PBS, primary screen (AID 1144); conditions: P. aeruginosa PAO1 biofilm, 12 h, higher = more signal
[13] = basal CRE-LacZ reporter activity in PC12 – cell-based, unstimulated, primary screen (AID 1145); conditions: no forskolin, luminescence, 4.5 h, higher = more signal, called active from +8 up or from −8 down
[14] = forskolin-driven CRE-LacZ activity in PC12 – cell-based, CRE-LacZ reporter, forskolin-stimulated, primary screen (AID 1146); conditions: luminescence, 4.5 h, higher = more signal, called active from +8 up or from −8 down;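 further: PC12 cells with 6xCRE LacZ reporter stimulated by forskolin 10 µM; beta-galactosidase reporter signal reflecting CREB driven transcription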
[15] = target: Streptavidin (Streptomyces avidinii) (UniProt P22629); assay: compounds binding control protein streptavidin – biophysical, small-molecule microarray, 635/667 nm fluorescence, artefact control for SMM compound annotation, primary screen (AID 1147); conditions: higher = more signal;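 further: signal reflects streptavidin binding to arrayed compounds as a control protein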
Sequence of Streptavidin (Streptomyces avidinii) (P22629 whole entry, looked up): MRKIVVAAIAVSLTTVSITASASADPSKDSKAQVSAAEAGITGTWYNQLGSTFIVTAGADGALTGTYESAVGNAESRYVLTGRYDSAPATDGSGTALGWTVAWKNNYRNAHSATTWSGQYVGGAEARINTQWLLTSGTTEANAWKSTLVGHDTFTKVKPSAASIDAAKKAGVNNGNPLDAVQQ

[16] = probe aInhba binding on compound microarray – biochemical, small-molecule microarray, 635/667 nm fluorescence, primary screen (AID 1148); conditions: higher = more signal;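 further: score merges 667nm spot fluorescence with signal-to-noise for antibody binding to printed compounds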
Torsin-1A (Homo sapiens) [17] = target: Torsin-1A (Homo sapiens) (UniProt O14656); assay: TOR1A wild-type binding on microarray – cell lysate, small-molecule microarray, lysate, 635/667 nm, primary screen (AID 1149); conditions: COS7 hTOR1A-WT lysate, 635 nm fluorescence, higher = more signal
Sequence of Torsin-1A (Homo sapiens) (O14656 whole entry, looked up): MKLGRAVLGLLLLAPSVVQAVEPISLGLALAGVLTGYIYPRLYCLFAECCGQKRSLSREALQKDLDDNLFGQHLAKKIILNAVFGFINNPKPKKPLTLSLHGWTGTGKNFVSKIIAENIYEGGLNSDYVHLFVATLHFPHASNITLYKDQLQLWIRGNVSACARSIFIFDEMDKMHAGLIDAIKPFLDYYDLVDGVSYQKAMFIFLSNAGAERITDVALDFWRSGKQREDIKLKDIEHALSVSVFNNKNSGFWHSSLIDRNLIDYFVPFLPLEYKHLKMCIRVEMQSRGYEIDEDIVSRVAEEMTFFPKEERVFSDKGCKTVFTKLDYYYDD

Torsin-1A (Homo sapiens) [18] = target: Torsin-1A (Homo sapiens) (UniProt O14656); assay: torsin A mutant lysate binding on microarrays – cell lysate, small-molecule microarray, COS7 lysate, 635/667 nm fluorescence, primary screen (AID 1150); conditions: COS7 hTOR1A mutant lysate, 635 nm fluorescence, higher = more signal;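 further: score pools 667 nm emission and signal to noise measuring lysate protein binding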
[19] = system: Sonic hedgehog protein (Shh); assay: Sonic hedgehog microarray binding compounds – biochemical, small-molecule microarray, 635/667 nm fluorescence, primary screen (AID 1151); conditions: 635 nm fluorescence, higher = more signal;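 further: Shh protein binding to compounds spotted on small-molecule microarray slides; score combines spot fluorescence intensity with signal-to-noise across triplicate slides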

SMILES | composite z-score [1] | composite z-score [2] | composite z-score [3] | composite z-score [4] | composite z-score [5] | composite z-score [6] | z-score [7] | composite z-score (Lefty1) | composite z-score [8] | z-score [9] | composite z-score [10] | z-score [11] | z-score [12] | z-score [13] | z-score [14] | composite z-score [15] | composite z-score [16] | composite z-score (Torsin-1A (Homo sapiens) [17]) | composite z-score (Torsin-1A (Homo sapiens) [18]) | composite z-score [19]
CC(C)C[C@@H]1NC(=O)[C@@]23C(=O)N[C@@H](Cc4ccccc4)C2[C@H](C)[C@@]2(C)O[C@H]2C3/C=C/C/C=C\CNC(=O)[C@@H](CC(C)C)NC1=O (stereo not given in full) | 0.455 | 0.409 | -0.0559 | 0.928 | 0.797 | 0.963 | 0.102 | 0.84 | 0.393 | -1.23 (inactive) | 0.0669 | -0.91 (inactive) | 0.587 (inactive) | 2.66 (inactive) | 0.158 (inactive) | -0.463 | -0.128 | 0.295 | 0.068 | 1.39
O=C(NCC(F)(F)F)[C@@H]1c2ccccc2C(=O)N(CC23CC4CC(CC(C4)C2)C3)[C@H]1c1ccc(CO)cc1 | 1.08 | 0.722 | 1.46 | 0.378 | 1.16 | 1.15 | 0.588 | 0.827 | 0.393 | 0.972 (inactive) | 0.41 | -3.88 (inactive) | -2.52 (inactive) | -0.412 (inactive) | -1.46 (inactive) | -0.169 | 0.038 | 0.11 | 0.438 | 1.62
COc1ccc([Si](C)(C)[C@H]2[C@H](CCn3cc([C@H](O)c4ccccc4)nn3)O[C@@]3(C(=O)N(c4ccccc4)c4ccccc43)[C@@H]2C)cc1 | 0.448 | -0.431 | -0.4 | -0.651 | 1.24 | 0.195 | 0.903 | 1.51 | 0.428 | 0.687 (inactive) | 0.04 | -4.47 (inactive) | 0.674 (inactive) | 0.236 (inactive) | 0.115 (inactive) | -0.265 | -0.0087 | 0.96 | -0.242 | 1.97
CCCCNC(=O)c1ccc(C#C[Si](C)(C)C)c(OC(C)=O)c1 | 0.312 | 0.689 | 0.193 | 0.0903 | 0.389 | 0.326 | -1.35 | 0.479 | -0.0014 | 0.229 (inactive) | -0.0504 | -0.155 (inactive) | 0.305 (inactive) | -0.773 (inactive) | 0.0361 (inactive) | 0.184 | -0.12 | 0.18 | 1.1 | 0.985
COCCOC(=O)N1C(=O)[C@@]2(c3cc(C#CCCO)ccc31)[C@H](C(=O)N1CCc3cc(OC)c(OC)cc3C1)[C@H]1C(=O)O[C@H](c3ccccc3)[C@H](c3ccccc3)N1[C@@H]2c1ccccc1OCCO | 0.362 | 1.19 | 0.496 | 0.87 | 1.41 | 1.3 | -0.976 | 1.3 | 0.603 | 0.151 (inactive) | 0.75 | -1.84 (inactive) | -0.652 (inactive) | -0.89 (inactive) | -0.251 (inactive) | 0.587 | 0.425 | 0.258 | 0.904 | 1.69
CN(C)CCCC[C@@H]1NC(=O)[C@@H]2C[C@H](C(=O)NCCCCCCNC(=O)CS)[C@H](c3cccc(OCCO)c3)N2C1=O | 1.5 | 0.0742 | 0.819 | -1.07 | 0.541 | 0.541 | 1.12 | 0.273 | 0.235 | -0.402 (inactive) | 0.152 | 0.425 (inactive) | -0.332 (inactive) | -0.256 (inactive) | -0.995 (inactive) | -0.149 | -0.0471 | 0.77 | 0.702 | 0.919
COCCOC(=O)N1C(=O)[C@@]2(c3cc(C#CC4=CCCCC4)ccc31)[C@H](c1ccc(OCCO)cc1)N1[C@H](c3ccccc3)[C@H](c3ccccc3)OC(=O)[C@H]1[C@@H]2C(=O)N1CCCCCCC1 | 1.11 | 0.929 | 0.267 | 0.818 | 1.41 | 1.42 | -0.744 | 1.21 | 0.743 | -2.78 (inactive) | 0.266 | -4.59 (inactive) | -1.17 (inactive) | -0.698 (inactive) | -1.13 (inactive) | 0.945 | 1.05 | 0.984 | 0.84 | 1.91
COC(=O)[C@@]1(Cc2ccc(OC)cc2)[C@@H]2[C@@H](CC(=O)[C@H]2CC(=O)C(=O)N2CCCC2)CN1C(=O)c1ccccc1 | 2.96 | 1.27 | 0.888 | 1 | 0.713 | -0.256 | 0.483 | -0.265 | 1.47 | 0.596 (inactive) | 2.07 | -2.82 (inactive) | -0.98 (inactive) | 0.779 (inactive) | -0.013 (inactive) | 1.7 | 1.69 | 0.774 | 1.27 | -0.566
COCCOC(=O)N1C(=O)[C@@]2(c3cc(C#CC4=CCCCC4)ccc31)[C@H](c1ccccc1OCCO)N1[C@H](c3ccccc3)[C@H](c3ccccc3)OC(=O)[C@H]1[C@@H]2C(N)=O | 1.48 | 1.17 | 0.539 | 0.83 | 1.06 | 1.36 | -1.8 | 0.91 | -0.0974 | -1.74 (inactive) | 0.288 | -6.61 (inactive) | -1.73 (inactive) | -2.37 (inactive) | -1.6 (inactive) | 0.771 | -0.115 | 1.21 | 0.137 | 1.7
COCCOC(=O)N1C(=O)[C@@]2(c3cc(C#CCC(C(=O)OC)C(=O)OC)ccc31)[C@H](C(N)=O)[C@H]1C(=O)O[C@H](c3ccccc3)[C@H](c3ccccc3)N1[C@@H]2c1ccc(OCCO)cc1 | 1.37 | 1.22 | 0.985 | 0.923 | 1.25 | 1.1 | -1.07 | 0.596 | 0.762 | -0.409 (inactive) | 0.787 | -2.89 (inactive) | -0.224 (inactive) | 0.478 (inactive) | -0.372 (inactive) | 0.528 | 0.105 | 0.704 | 0.643 | 1.07
